{
  "source": "PubChem BioAssay (NCATS)",
  "note": "Results filed as inconclusive are left out. Unmarked numbers belong to inactive results. The call rests on the fitted dose curve; in most records, active means well fitted activation curve with a large enough effect; inconclusive means small, poorly fitted or top-dose-only effect; inactive means flat fitted curve, though single readings scatter.",
  "data": [
    {"assay": "Cellular Toxicity (caspase-3) Jurkat (AID 655);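 further: cells exposed to compound for 16 h at 37 °C before reading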", "conditions": "Jurkat caspase-3 activation, luminescence; caspase-3 activation: at 92.2 µM (top of the series), DMSO = 0%, tamoxifen = 100%", "from_the_text": "NIH Chemical Genomics Center [NCGC]\nNIH Molecular Libraries Screening Centers Network [MLSCN]\nNational Institutes of Environmental Health Sciences [NIEHS]\nNational Toxicology Program [NTP]\nWe have developed a 1536-well cell-based assay for quantitative high throughput screening (qHTS) against a number of cell lines to determine in vitro caspase 3/7 of small molecules. This particular assay uses the Jurkat cell line which is derived from human T cell leukemia.\nNCGC Assay Protocol Summary:\nThe Caspase-Glo 3/7 assay (Promega) is a homogeneous method to measure caspase-3 and caspase-7 activities in cultured cells. The quantitation of caspase 3/7 activity is based on the cleavage of a peptide-aminoluciferin substrate. After caspase cleaves the substrate the free aminoluciferin is liberated and serves as the substrate of luciferase, which generates the light. The luminescent signal is proportional to amount of caspase 3/7 activity present.\nUsing the Caspase-Glo 3/7 assay, the amount of caspase 3/7 activity was measured in the Jurkat cell line with complete culture medium following compound treatment for 16 hours. The assay was performed in opaque white 1536-well plates. In the screen, tamoxifen and doxorubicin were used as positive controls. Library compounds were measured for their ability to cause the activation of caspase 3/7 in the cell line, as reflected by an increase in luminescence signal, in a concentration-dependent manner. Data were normalized to the controls for basal activity (DMSO only) and 100% stimulation (100 uM tamoxifen). AC50 values were determined from concentration-response data modeled with the standard Hill equation.\nqHTS protocol for caspase 3/7 assay in Jurkat cells\n[Step] [Parameter] [Value] [Description]\n1. Reagent; 5 uL; 5000 Jurkat cells/well\n3. Controls; 23 nL; Tamoxifen 0.23 uM to 100 uM & Doxorubicin 7.0 pM to 100 uM\n4. Time; 16 hr; 37 °C incubation\n5. Reagent; 5 uL; Caspase-Glo 3/7 reagent\n6. Time; 20 min; Room Temperature\n7. Detection; Luminescence; Viewlux plate reader\nKeywords: caspase 3/7, apoptosis, Jurkat cell line, luminescence, NTPHTS, NTPHTS_NCGC, NIEHS, EPA, DSSTox, MLSMR, MLSCN, NIH Roadmap, qHTS, NCGC", "units": {"caspase-3 activation": "%"}, "values": [
      {"smiles": "O=P(O)(OCc1ccccc1)OCc1ccccc1", "caspase-3 activation": 1.88},
      {"smiles": "CC(=O)CCc1ccccc1", "caspase-3 activation": -1.19},
      {"smiles": "CCCCCCCCC", "caspase-3 activation": 0.991},
      {"smiles": "CC(C)Cc1nccs1", "caspase-3 activation": 1.45},
      {"smiles": "CCCCC(C=O)CC", "note": "(stereo not given)", "caspase-3 activation": -0.967},
      {"smiles": "Nc1cccc([N+](=O)[O-])c1", "caspase-3 activation": 0.664},
      {"smiles": "O=C(Cl)c1cccc([N+](=O)[O-])c1", "caspase-3 activation": 2.23},
      {"smiles": "Cc1ccc2cccnc2c1", "caspase-3 activation": -0.667},
      {"smiles": "Nc1nc2ccccc2[nH]1", "caspase-3 activation": 10.5},
      {"smiles": "CC/C=C1/OC(=O)c2ccccc21", "caspase-3 activation": -0.618},
      {"smiles": "Nc1ccc([N+](=O)[O-])c(N)c1", "caspase-3 activation": 0.952},
      {"smiles": "CCOCCOCC", "caspase-3 activation": 1.67},
      {"smiles": "C=C(C)C(=O)OCCCCCC", "caspase-3 activation": 2.29},
      {"smiles": "Cc1ccc(C(C)(C)C)cc1", "caspase-3 activation": 1.39},
      {"smiles": "CCCCC(CC)COCC1CO1", "note": "(stereo not given)", "caspase-3 activation": -3.18},
      {"smiles": "C[C@@H]1CC2(OC[C@]3(C)O[C@H]23)O[C@H]2C[C@@]3(C)[C@@H]4CC[C@H]5C(C)(C)C(O[C@@H]6OC[C@@H](O)[C@H](O)[C@H]6O)CC[C@@]56C[C@@]46CC[C@]3(C)[C@@H]12", "note": "(stereo not given in full)", "caspase-3 activation": 2.9},
      {"smiles": "FC(F)(F)c1cccc(Cl)c1", "caspase-3 activation": -0.146},
      {"smiles": "O=Cc1cccc(Br)c1", "caspase-3 activation": 2.44},
      {"smiles": "Cc1c(N)cccc1N", "caspase-3 activation": -0.535},
      {"smiles": "NC(=O)NC(N)=O", "caspase-3 activation": 0.487},
      {"smiles": "C=CCCCCCCC=C", "caspase-3 activation": 2.57},
      {"smiles": "Nc1c(Cl)cc(Cl)cc1Cl", "caspase-3 activation": 1.83},
      {"smiles": "C=CCOC(=O)CCCCCCCC", "caspase-3 activation": -0.392},
      {"smiles": "N#CCc1ccccc1[N+](=O)[O-]", "caspase-3 activation": 1.28},
      {"smiles": "CCOCC(=O)O", "caspase-3 activation": -1.08},
      {"smiles": "CSc1ccc(C=O)cc1", "caspase-3 activation": 1.05},
      {"smiles": "Cc1cccc2cccnc12", "caspase-3 activation": -0.137},
      {"smiles": "CCOC(C)(C)C", "caspase-3 activation": -1.17},
      {"smiles": "Nc1nc(-c2ccccc2)cs1", "caspase-3 activation": -3.96},
      {"smiles": "ClCCl", "caspase-3 activation": 1.06},
      {"smiles": "CCOc1ccc(NC(C)=O)cc1N", "caspase-3 activation": 0.0364},
      {"smiles": "O=[N+]([O-])c1ccccc1CCO", "caspase-3 activation": 0.961},
      {"smiles": "O=C(O)c1ccc(Cl)c(Cl)c1", "caspase-3 activation": -1.55},
      {"smiles": "CN(C)c1cccc(O)c1", "caspase-3 activation": -0.572},
      {"smiles": "Cc1ccc(CO)cc1", "caspase-3 activation": 2.2},
      {"smiles": "Cc1nc2ccc(Cl)cc2[nH]1", "caspase-3 activation": 0.744},
      {"smiles": "O=C(O)c1ccccc1[N+](=O)[O-]", "caspase-3 activation": -0.644},
      {"smiles": "OC1CCCC1", "caspase-3 activation": 0.809},
      {"smiles": "O=Cc1ccc(Cl)cc1", "caspase-3 activation": -1.13},
      {"smiles": "CC=C(Cl)Cl", "caspase-3 activation": -0.538}
    ]}
  ]
}
